# High-throughput results: PubChem BioAssay, NMMLSC
# In the library only some 2.9% were active in any assay of this set; here they are far more common.
# MEKK2 mut-MEK5 = signal of MEK5 binding to mutant human MEKK2 PB1 domain. bead flow cytometry, Alexa488-MEK5 binding to MEKK2 mutant. percent response, % at 10 µM. 290,000 compounds, 0.35% hits; in the data active means percent response above about 24%, passing the limit was not always enough
# MEKK3 PB1 HTS = modulators (inhibitors or enhancers) of MEK5 binding to human MEKK3 PB1 domain; bead-based flow cytometry, Alexa488-MEK5 binding to MEKK3; actives lie on both sides; 0 = blocked by unlabeled MEK5, 100 = vehicle; AID 1529; binding response (% of control), % at 10 µM; 290,000 compounds, 1.4% hits;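 active means binding response more than 3 SD above or below the average of its plate-row segment, actives on both sides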;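 further: Alexa488 bead fluorescence after subtracting the streptavidin-only scavenger bead signal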
# B2AR ag = agonists of human beta-2 adrenergic receptor inducing internalization; P07550; response, % (test concentration not listed); 340,000 compounds, 0.43% hits; Am2.2-beta2AR cells, FAP receptor internalization, flow cytometry;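 active means response above a set limit, near 3 SD of response in nonfluorescent compounds, cut at about 42% in these data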
# GRK2 aptamer HTS = blocks RNA aptamer binding to human GRK2; inhibition of aptamer binding, % at 10 µM; P25098; bead flow cytometry, FAM-aptamer displacement from GRK2; 330,000 compounds, 0.59% hits;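 active means inhibition of aptamer binding above 40%, roughly 3 SD of noise, on plates passing a quality check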;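 further: median bead fluorescence of bound FAM aptamer so fluorescent compounds give negative values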
# Target sequence (P25098 whole entry, looked up): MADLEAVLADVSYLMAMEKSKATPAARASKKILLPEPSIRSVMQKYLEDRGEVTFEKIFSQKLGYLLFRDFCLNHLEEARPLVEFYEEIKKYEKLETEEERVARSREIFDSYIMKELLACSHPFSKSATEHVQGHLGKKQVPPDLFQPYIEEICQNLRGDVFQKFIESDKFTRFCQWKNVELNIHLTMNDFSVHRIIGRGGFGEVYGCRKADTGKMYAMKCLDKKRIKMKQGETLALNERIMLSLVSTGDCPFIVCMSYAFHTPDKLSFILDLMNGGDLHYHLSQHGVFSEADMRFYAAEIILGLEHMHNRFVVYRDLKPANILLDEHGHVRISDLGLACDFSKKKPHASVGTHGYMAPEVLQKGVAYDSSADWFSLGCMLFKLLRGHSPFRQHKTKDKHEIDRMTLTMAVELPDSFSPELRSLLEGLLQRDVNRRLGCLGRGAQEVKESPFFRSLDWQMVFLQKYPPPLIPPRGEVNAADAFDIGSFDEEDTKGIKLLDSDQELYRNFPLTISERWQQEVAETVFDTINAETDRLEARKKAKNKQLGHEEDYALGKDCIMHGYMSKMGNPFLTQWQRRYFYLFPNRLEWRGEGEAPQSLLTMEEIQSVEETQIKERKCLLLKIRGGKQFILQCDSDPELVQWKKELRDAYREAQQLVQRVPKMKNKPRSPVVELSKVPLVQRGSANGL
# MEKK2wt PB1 HTS = raises or lowers MEK5 binding to wildtype human MEKK2 PB1 domain | bead flow cytometry, Alexa488-MEK5 binding to MEKK2 WT; actives lie on both sides | 290,000 compounds, 1.1% hits | AID 1531 | binding response (% of control), % at 10 µM; in the data active means binding response below about 67% or above about 130%
# MEKK2wt confirm = raises or lowers MEK5 binding to wildtype human MEKK2, retest | shares compounds with MEKK3 PB1 HTS | bead flow cytometry, Alexa488-MEK5 binding to MEKK2 WT; actives lie on both sides | binding response (% of control), % at 10 µM | 5,900 compounds, 2.4% hits | AID 1892; in the data active means binding response below about 16% or above about 210%; inactive means in between
# MEKK2mut-MEK5 = signal of MEK5 binding to mutant human MEKK2, retest | shares compounds with MEKK3 PB1 HTS | bead flow cytometry, Alexa488-MEK5 binding to MEKK2 mutant | percent response, % at 10 µM | 5,900 compounds, 2% hits; in the data active means percent response mostly above about 71%, no sharp cut-off; inactive means mostly below about 38%;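 further: higher means compound restores mutant binding toward wildtype level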
# MEKK3-MEK5 inh = confirmation of inhibitors of MEK5 binding to human MEKK3 | shares compounds with MEKK3 PB1 HTS | bead flow cytometry, Alexa488-MEK5 binding to MEKK3; active compounds read low | binding response (% of control), % at 10 µM | 5,900 compounds, 1.8% hits;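 active means binding response below 72% of control, or above a set upper limit, though filed actives all read lower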;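 further: 100% = DMSO only wells and 0% = binding blocked by excess unlabeled MEK5; lower values mean stronger disruption of MEK5 binding to MEKK3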
# * hit, by the source's call; / = no result given; ! = not active in a repeat; [ ] = another dose, or the depositor's remark.
SMILES,MEKK2 mut-MEK5,MEKK3 PB1 HTS,B2AR ag,GRK2 aptamer HTS,MEKK2wt PB1 HTS,MEKK2wt confirm,MEKK2mut-MEK5,MEKK3-MEK5 inh
O=C(Cc1ccccc1F)Nc1cc(S(=O)(=O)N2CCCC2)ccc1Cl,/,/,0.0,2.0,/,/,/,/
COc1ccc(NC(=S)N2c3ccccc3CC2C)cc1OC (configuration not stated),-5.0,74.0*[inhibitor],-4.8,0.0,85.0,100.0,-1.0,102.0
O=C(NC1CCCCC1)C(c1ccc(F)cc1)N(CCCN1CCOCC1)C(=O)c1ccc(CN2CCOCC2)o1 (configuration not stated),-1.0,102.0,-0.9,2.0,101.0,/,/,/
Cc1cc(C(=O)Nc2cccc3ncccc23)no1,6.0,127.0*,0.7,1.0,121.0,97.0,-4.0,97.0
Cc1ccc(C)c(N2CCN(CCCNC(=O)Cn3cccc3C(=O)c3ccccc3)CC2)c1,45.0,111.0,18.2,0.0,176.0*,129.0,13.0,104.0
CN(C)CCNC(=O)c1cc2c(s1)-c1ccc(Cl)cc1SC2,40.0*,110.0,33.1,0.0,181.0*,152.0,27.0,106.0
COc1ccc2nc(NC(=O)CCN3C(=S)NC(C)(C)CC3C)sc2c1 (configuration not stated),-1.0,97.0,4.1,0.0,102.0,/,/,/
COC(=O)C1=C(C)N(Cc2ccccc2)C(=NCc2cccc(C(F)(F)F)c2)N[C@H]1c1cccc(C(F)(F)F)c1,/,/,32.1,0.0,/,/,/,/
O=C(COC(=O)Cc1c(F)cccc1Cl)NC1CCS(=O)(=O)C1 (configuration not stated),/,/,1.2,4.0,/,/,/,/
CC1=Nc2ccccc2/C1=C/c1c(N)n2c(S(=O)(=O)C(C)C)nsc2nc1=O,-18.0,86.0,-0.9,1.0,78.0,/,/,/
Cc1oc2c(CN3CCC(C)CC3)c(O)ccc2c(=O)c1-c1ccccc1,3.0,103.0,-1.1,1.0,103.0,/,/,/
O=S(=O)(c1cccc(NC(=S)N2CCN(c3ccc(F)cc3)CC2)c1)C(F)F,-1.0,99.0,0.1,0.0,102.0,/,/,/
CC(N=c1ccccn1C(=O)Nc1ccc(F)cc1)c1ccco1 (configuration not stated),-39.0,0.0*[inhibitor],4.5,1.0,-4.0*[inhibitor],95.0,-18.0,95.0
CCC(=O)Nc1ccc(C(=O)Cn2ncc(Cl)c(Cl)c2=O)cc1,-4.0,92.0,8.7,1.0,88.0,/,/,/
N#Cc1c(-c2ccccc2F)cc(-c2cccnc2)nc1N,-1.0,100.0,0.7,4.0,100.0,/,/,/
Cc1cccc2sc(N(CCCN(C)C)C(=O)CCc3ccccc3)nc12,24.0,103.0,32.1,0.0,126.0,/,/,/
CN(C(=O)c1cccc(NC(=O)Cc2cccc(NC(=O)C3CCN(C(=O)C4CCCC4)CC3)c2)c1)C1CCC1,/,/,-14.8,/,/,/,/,/
CC(C)S(=O)(=O)c1nsc2nc(=O)c(/C=C3\C=Nc4ccccc43)c(N)n12,1.0,129.0*,7.7,0.0,110.0,94.0,-1.0,97.0
CCC(c1nnnn1Cc1ccc2c(c1)OCO2)N1CCN(CC)CC1 (configuration not stated),5.0,131.0*,-5.5,0.0,122.0,99.0,1.0,102.0
Cc1ccc(NC(=O)CN(C)S(=O)(=O)c2cccc3cccnc23)c(C)c1,27.0,134.0*,2.0,0.0,109.0,110.0,9.0,107.0
Cc1ccc(C)c2[nH]c(=O)c(CN(CCN3CCCC3)C(=O)Nc3cccc(Cl)c3)cc12,41.0*,110.0,20.3,0.0,153.0*,154.0,35.0,103.0
COc1ccccc1C1CCCN1Cc1nc(-c2ccc(C)s2)oc1C (configuration not stated),-14.0,61.0*[inhibitor],10.3,0.0,63.0*[inhibitor],107.0,6.0,101.0
Cc1ccc(CNC(=O)NC23CC4CC(CC(C4)C2)C3)cc1,1.0,100.0,1.5,1.0,99.0,/,/,/
Fc1ccc2c(c1)C(c1ccncc1)=NNC(c1ccccc1)=N2,8.0,102.0,-16.9,3.0,111.0,/,/,/
COc1ccc(/C=C2\SC(=O)N(CCC(=O)Nc3ccccc3)C2=O)cc1OC,-2.0,89.0,9.9,0.0,90.0,/,/,/
SMILES,MEKK2 mut-MEK5,MEKK3 PB1 HTS,B2AR ag,GRK2 aptamer HTS,MEKK2wt PB1 HTS,MEKK2wt confirm,MEKK2mut-MEK5,MEKK3-MEK5 inh
O=C(CSc1nnc(-c2ccncc2)o1)N1CCc2ccccc2C1,-1.0,106.0,0.0,1.0,104.0,/,/,/
COc1ccc(NC(=O)Nc2nnc(-c3ccccc3SCc3ccccc3)s2)cc1,6.0,122.0*,2.5,0.0,106.0,90.0,1.0,99.0
CCc1ccc(N2CC(C(=O)OCc3nc4ccsc4c(=O)[nH]3)CC2=O)cc1 (configuration not stated),/,/,-2.0,0.0,/,/,/,/
COC(=O)C1=C(C)NC(C)=C(C(=O)O[C@@H]2CCCN(Cc3ccccc3)C2)[C@@H]1c1cccc([N+](=O)[O-])c1,10.0,111.0,0.9,0.0,145.0*,120.0,9.0,106.0
COCCCN1C(=O)N(c2ccccc2)C(=O)C1CC(=O)Nc1ccc(F)cc1 (configuration not stated),5.0,107.0,4.4,2.0,108.0,/,/,/
Cc1[nH]c2ccccc2c1/C=N/Nc1ccccc1[N+](=O)[O-],6.0,67.0*[inhibitor],5.1,0.0,92.0,119.0,9.0,96.0
CCN(CC)CCCNC(=S)N1CCN(c2nc(-c3ccccc3)cs2)CC1,23.0,103.0,29.7,0.0,143.0*,129.0,45.0,108.0
CC(C)CSc1nnc2[nH]c(=O)cc(N)n12,3.0,60.0*[inhibitor],4.9,0.0,86.0,99.0,-2.0,100.0
OC1(c2cccc(C(F)(F)F)c2)CCN(CCN2CCCCC2)CC1,16.0,109.0,-0.8,0.0,140.0*,137.0,31.0,106.0
O=C(NCCCN1CCCCCC1)c1ccc(CS(=O)(=O)Cc2ccccc2F)o1,28.0*,83.0,8.9,/,200.0*,179.0,41.0,75.0
Cc1nc(N2CCC(C)CC2)c2c(C)c(C(=O)Nc3cccc(C(F)(F)F)c3)sc2n1,-4.0,99.0,17.9,1.0,107.0,/,/,/
COc1ccc(C)cc1Nc1n[n+](-c2ccccc2)c(-c2c(Cl)cccc2Cl)s1,7.0,109.0,/,0.0,127.0,/,/,/
CC(C)(C)S(=O)(=O)N1Cc2cc(=O)n(Cc3ccccc3)c(CCO)c2[C@H]1CCO,/,/,8.9,/,/,/,/,/
CC(=O)OC(C(=O)NC1CCCCC1)c1ccncc1 (configuration not stated),-15.0,75.0*[inhibitor],-0.4,4.0,83.0,98.0,-5.0,101.0
COc1ccc(C(CC(=O)O)NC(=O)c2ccco2)cc1OC (configuration not stated),24.0*,110.0,6.8,0.0,111.0,101.0,-1.0,99.0
Cc1sc2nc(SCC(=O)NCc3cccs3)[nH]c(=O)c2c1C,3.0,108.0,4.8,1.0,108.0,/,/,/
CN1C/C(=C/c2cccnc2)C(=O)/C(=C/c2cccnc2)C1,-1.0,59.0*[inhibitor],43.5*,3.0,100.0,99.0,-4.0,103.0
